The list is not random: actives were taken first. Their share in the collection is about 1.7%.
GLP1R inv ag = acts as inverse agonist at human GLP-1 receptor. P43220. Potency, µM (highest dose often 38.3 µM), actives largely listed as inhibitors. AID 624417. HEK293 GLP-1R CRE-luciferase, luminescence, 24 h; GLP-1R form is constitutively active. 1.6% of 410,000 active; further: nearly all actives have a fitted effect of over 55% in size
Target sequence (P43220 whole entry, looked up): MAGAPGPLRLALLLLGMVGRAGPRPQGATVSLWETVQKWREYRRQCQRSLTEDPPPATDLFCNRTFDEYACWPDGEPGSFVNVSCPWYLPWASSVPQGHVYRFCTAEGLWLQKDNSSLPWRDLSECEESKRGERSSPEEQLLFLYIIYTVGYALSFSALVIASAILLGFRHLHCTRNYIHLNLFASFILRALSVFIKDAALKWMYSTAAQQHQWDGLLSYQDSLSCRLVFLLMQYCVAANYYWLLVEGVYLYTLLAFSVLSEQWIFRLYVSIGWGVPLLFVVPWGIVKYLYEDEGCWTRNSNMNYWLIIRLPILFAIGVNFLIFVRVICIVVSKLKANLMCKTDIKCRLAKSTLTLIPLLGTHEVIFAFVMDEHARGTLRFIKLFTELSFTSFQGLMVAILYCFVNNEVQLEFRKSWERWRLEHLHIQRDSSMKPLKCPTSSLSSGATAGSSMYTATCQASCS
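Using stably transfected HEK293 (constitutively active GLP-1R, cAMP-luciferase reporter), compounds were incubated 24 hr and luciferase measured by luminescence.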
GLP-1R agonist = GLP-1 receptor (human) agonism. P43220. HEK293 GLP-1R CRE-luciferase, luminescence, 4-6 h; cells express a hypersensitive GLP-1R form. Potency, µM (titrated, usually from 45.6 µM), most hits filed as activators. 0.007% of 380,000 active
HEK293 tox = cytotoxicity counter-screen for GLP-1 receptor inverse agonists; 0.13% of 410,000 active; Potency, µM (top dose mostly 38.3 µM), actives largely listed as inhibitors; HEK293 cAMP-luciferase reporter cells, luminescence, 24 h;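 further: loss of luciferase light is scored as toxicity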
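Here, cytotoxicity is scored as loss of luminescence. The MLSMR collection was tested on cells seeded in medium containing 10% Nu serum, with a 24 hr compound exposure preceded by 12 hours of culture.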
Hits are given with their value; i = inactive; ? = inconclusive; nt = not tested or not shown. The call rests on the fitted dose curve; in most records, active means well fitted curve in the direction sought with a large enough effect; inconclusive means small, poorly fitted or top-dose-only effect, or another doubt; inactive means no such curve, though single readings can be large; an effect the other way counts as inactive or inconclusive.

SMILES	GLP1R inv ag	GLP-1R agonist	HEK293 tox
Cc1ccc(-c2nc3ccccc3n2C(C(=O)NC(C)(C)C)C2CC2)cc1 (stereo not given)	i	nt	i
O=C(Nc1ccccc1)C1Cc2c(-c3ccc(Cl)cc3)ccnc2O1 (stereo not given)	?	i	i
COc1ccc(NC(=O)c2c(C)oc3ccc(O)c(CN4CCN(Cc5ccccc5)CC4)c23)cc1	i	nt	i
COc1ccc(N(CC(=O)Nc2cccc(N(C)S(C)(=O)=O)c2)S(=O)(=O)c2ccc(C)cc2)cc1	?	i	i
Cc1ccc(O)c(N=NC2=C(O)CC(C)(C)CC2=O)c1	?	i	13µM
CC1CCN(CCCCOc2ccccc2[N+](=O)[O-])CC1	i	i	8.91µM
Nc1nc(N)c2cc(Sc3ccc4ccccc4c3)ccc2n1	10µM	i	?
COc1ccc(CNC(=O)c2ccc(Cn3c(=O)c4cccn4c4cccnc43)cc2)cc1OC	i	nt	i
CC(=O)Nc1ccc(NC(=O)C(C)OC(=O)C23CC4CC(CC(Cl)(C4)C2)C3)cc1 (stereo not given)	i	i	i
COc1ccccc1/C=N\Nc1cn[nH]c(=O)c1Cl	i	i	i
COC(F)(F)C(Cl)Cl	nt	i	nt
O=C(N/N=C/c1cccc(Oc2ccccc2)c1)c1cccc(Br)c1	8.9µM	i	i
O=S(=O)(c1ccc(Cl)cc1)c1nc(-c2cccs2)oc1SCc1ccccc1F	10µM	nt	i
CCOc1ccc(C(=O)Nc2ccc3nn(-c4ccc(OC)c(Cl)c4)nc3c2)cc1	i	i	i
Cc1cc(C(=O)COC(=O)c2cccnc2Cl)c(C)n1C	7.1µM	i	i
COc1ccc(S(=O)(=O)NCCc2cn3ccsc3n2)cc1	i	nt	i
Cc1cccc(NC(=O)N2CCc3c(sc4c3CCCC4)C2c2ccc(F)cc2)c1 (stereo not given)	?	nt	i
c1ccc(C(c2ccccc2)N2CCN(Cc3nnnn3C3CCCC3)CC2)cc1	7.9µM	i	i
CCCCCn1c(=O)[nH]c2cc(C(=O)N3CCN(c4cccc(OC)c4)CC3)ccc2c1=O	i	i	i
c1ccc(COc2ncnc3c2ncn3CCCNCC(c2ccccc2)c2ccccc2)cc1	?	i	11µM
C=CCN=C(NC#N)SC	i	i	i
Cc1nc2c(-c3ccc(F)cc3)cnn2c(N)c1-c1ccc(F)cc1	2µM	i	i
O=C(Nc1nc(-c2ccc(F)c(F)c2)cs1)c1cc([N+](=O)[O-])ccc1N1CCOCC1	i	i	i
COc1ccc(CCC(=O)NCCOc2ccc(C)cc2)cc1	1.8µM	i	i
COc1ccccc1CNC(=O)c1ccc2c(c1)N(Cc1cccc(C)c1)C(=O)c1ccccc1S2(=O)=O	i	i	i
SMILES	GLP1R inv ag	GLP-1R agonist	HEK293 tox
CCCCNC(=O)C(NC(=O)c1ccc(C(F)(F)F)cc1)C(=O)c1ccccc1 (stereo not given)	i	nt	i
COc1cc(OC)c(NC(=O)N2CCc3c(sc4c3CCCC4)C2c2ccccc2)cc1Cl (stereo not given)	i	nt	i
CC12CCC(C(=O)N(c3nccs3)C1=O)C2(C)C (stereo not given)	i	i	i
COc1ccc(CCNC(=O)CCc2ccc(OC)cc2)cc1	i	i	i
NS(=O)(=O)c1ccc(NC(=S)NCc2ccc(Cl)cc2)cc1	3.98µM	i	i
CN(Cc1ccc(Cl)c(Cl)c1)C(=O)c1cccc(S(=O)(=O)N2CCN(Cc3ccccc3)CC2)c1	11µM	i	i
COc1ccccc1CN(C)C(=O)C(c1ccccc1)c1ccccc1	12.6µM	i	?
CCNC(=O)C1CCN(Cc2cc3ccccc3n2Cc2ccc(C)cc2)CC1	i	nt	i
CCN(CC(=O)Nc1ccccc1OC)C(=O)c1ccc2[nH]c3c(c2c1)CC(C)CC3 (stereo not given)	?	i	i
CC(Sc1nnc(CN2CCCC2)n1Cc1ccccc1)C(=O)Nc1ccc(F)cc1Cl (stereo not given)	5.6µM	i	i
Cc1cnc(NC(=O)c2ccc(OCC3CCCO3)cc2)s1 (stereo not given)	5µM	i	i
CCOC(=O)c1c(NC(=O)CCCOc2ccc(Cl)cc2)sc2c1CCC2	i	nt	i
O=C(CSc1nc2ccccc2s1)N1c2ccccc2Sc2ccccc21	5.6µM	i	i
O=S(=O)(c1cccs1)N1CCN(CCOc2ccc(Cl)cc2)CC1	?	i	i
COc1ccc2c(c1)-c1nc(NC(=O)c3ccc(Cl)cc3)sc1CC2	i	nt	i
CC(C)CNC(=O)c1nn(Cc2ccccc2)c(=O)c2ccccc12	?	i	i
CCn1nc([N+](=O)[O-])c(C(C#N)c2nc3cc(C(F)(F)F)ccc3s2)c(Cl)c1=O (stereo not given)	i	i	5µM
CCS(=O)(=O)N1CCC(NC(=O)C(Cc2cc(OC)ccc2OC)NC(C)=O)CC1 (stereo not given)	i	i	i
CC(C)N(CC(N)=O)C(=O)c1sc2cc(F)ccc2c1Cl	i	i	i
O=C(CNC(=O)c1ccco1)N=Nc1c(O)[nH]c2ccc([N+](=O)[O-])cc12	i	i	?
COc1ccc(-c2cc3nc(-c4ccccc4)cc(N4CCCC(O)C4)n3n2)cc1 (stereo not given)	?	i	i
CCN(CC)CCNC(=O)c1ccc(NC(=O)c2ccc(S(=O)(=O)N3CCCCCC3)cc2)cc1	?	i	?
COc1ccc(NC(=O)C2(C)Cc3c(-c4ccc(NC(C)=O)cc4)ccnc3O2)cc1OC (stereo not given)	i	i	i
Cc1ccc(CNC(=O)CN2C(=O)C3(SCC(=O)N3c3ccc(F)c(F)c3)c3ccccc32)cc1 (stereo not given)	i	i	i
CCOc1cc(/C=C/C(=O)c2ccc3c(c2)OCCO3)ccc1OCC(=O)N(C)C	12.6µM	i	i
SMILES	GLP1R inv ag	GLP-1R agonist	HEK293 tox
Cc1cc(N2CCCC2)nc(-c2ccccc2O)n1	i	i	i
O=c1cc2c(nn1Cc1ccc(Cl)cc1Cl)-c1ccccc1CC2	?	i	i
CC1(C)CC(Cc2ccc(Cl)nc2)N(C(=O)OC(C)(C)C)C1 (stereo not given)	i	i	i
CC1=C(C(=O)N(C(C)C)C(C)C)CC(CC(=O)NC2CC2)C(=O)N1Cc1ccc(F)cc1 (stereo not given)	i	i	i
COC(=O)c1cccc(C23CC4(C2)[C@H](CN(C)[C@@H]4c2ccccc2)C3c2ccccc2)c1 (stereo not given in full)	8.91µM	i	i
COc1ccc(-c2cc3nc(C)cc(-c4ccc(OC)cc4)n3n2)cc1	i	i	i
COc1cccc(OC)c1C(=O)NC(C)C12CC3CC(CC(C3)C1)C2 (stereo not given)	8.91µM	i	i
Cc1ccc(/C=C/C(=O)N2CC(C)CC(C)C2)o1 (stereo not given)	10µM	i	?
CCN(CC(=O)Nc1ccccc1C(F)(F)F)C(=O)c1cc(-c2cccs2)nn1-c1ccccc1	?	i	i
CCCN(CC(=O)Nc1ccccc1OC)C(=O)c1ccc2[nH]c3c(c2c1)CC(C)CC3 (stereo not given)	10µM	i	i
CCOC(=O)CC1(C)Oc2ccccc2N1S(=O)(=O)c1ccc(C)cc1 (stereo not given)	?	nt	i
Cc1cccc(-c2nc3scc(CCNS(=O)(=O)c4ccc5c(c4)OCCO5)n3n2)c1	i	nt	i
CCCCCCCCCCCCN1[C@@H](CC(=O)O)c2cc(F)ccc2S1(=O)=O	i	i	i
O=S(=O)(Nc1cc(C(F)(F)F)ccc1N1CCOCC1)c1ccccc1	i	i	i
CC(C)CC(N)c1csc(NC(=O)Nc2ccccc2C(C)C)n1 (stereo not given)	10µM	i	?
